Abeta rescue: A-beta toxicity reversal in yeast; yeast expressing A-beta42, growth rescue, OD600, 48 h; response scale: 0% DMSO, 100% iron-clioquinol control; 0.063% of 410,000 active; AID 1347071; Potency, µM (series often up to 46.1 µM), most hits filed as activators; further: nearly all actives have a fitted effect of over 55% in size
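Growth rescue measured by 600 nm absorbance after 48 h yeast culture at 30 C with compound. Values normalized between DMSO and an equimolar ferric chloride plus clioquinol control.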
aSyn rescue: rescues yeast growth from alpha-synuclein toxicity; 0.14% of 370,000 active; AID 652106; Potency, µM (highest dose often 46.1 µM), for inactives: at the highest dose growth rescue (activation), actives largely listed as activators; Yeast expressing alpha-synuclein, growth rescue, BacTiter-Glo, 24 h; further: % of control where 0% means no effect; nearly all actives have a fitted effect of over 65% in size
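Screening used galactose-induced yeast with toxic alpha-synuclein levels, exposed to compound for 24 hr at 30 deg C. Cell growth, read with BacTiter-Glo luminescence, gave the measured signal.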
TDP-43 yeast inh: TDP-43 toxicity inhibition in yeast; TDP-43 expressing yeast growth rescue, BacTiter-Glo, 24 h; Potency, µM (titrated, usually from 46.1 µM), without a hit: at the top dose growth rescue (activation), most hits filed as activators; 1.8% of 410,000 active; further: % of control where 0% means no effect; nearly all actives have a fitted effect of over 50% in size
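Cell-based yeast growth screen: TDP-43 expression induced in galactose, inoculum OD600=0.02 after raffinose pregrowth to mid-log. Read-out BacTiter-Glo luminescence at 24 hr, 30 deg C; inhibition of toxicity seen as signal increase.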
FUS suppressor: FUS proteinopathy suppression in yeast. AID 1347120. S. cerevisiae FUS-expressing, growth rescue, OD600, 24 h. Potency, µM (series often up to 76.6 µM), actives largely listed as activators. 0.24% of 390,000 active;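 further: plate controls were DMSO vehicle for no effect and reference control for full effect; nearly all actives have a fitted effect of over 55% in size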
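Restored growth of FUS-toxic S. cerevisiae, read as 600 nm absorbance after 24 h at 30C in galactose medium (starting OD 0.005). Controls CP55940 and DMSO.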
An asterisk follows results filed as active; [ ] = another dose, or the depositor's remark. Sampled rows, rich in hits. Any-hit rate of the full collection: about 2.1%. The call rests on the fitted dose curve; in most records, active means well fitted curve in the direction sought with a large enough effect; inconclusive means small, poorly fitted or top-dose-only effect, or another doubt; inactive means no such curve, though single readings can be large; an effect the other way counts as inactive or inconclusive. Potency means the concentration at half of the fitted maximal effect.

For C/C(=N/NC(=O)c1cccnc1)c1cccc(O)c1 the results were FUS suppressor inactive.
Screening COc1cc(NC(=O)C2CCN(S(=O)(=O)c3ccc4[nH]c(=O)oc4c3)CC2)cc(OC)c1 returned Abeta rescue inactive, aSyn rescue 0%, TDP-43 yeast inh -40% and FUS suppressor inactive.
Cc1ccc(NC(=O)/C(C#N)=C/c2cc(C)n(-c3ccc(Br)cc3)c2C)cc1C was read as Abeta rescue inactive, TDP-43 yeast inh 4µM* and FUS suppressor inconclusive.
For O=C(NCC1CCCO1)C(c1ccc(F)cc1)N(CC1CCCO1)C(=O)c1ccc(-c2ccccc2)[nH]1 (centres undefined) the results were Abeta rescue inactive, aSyn rescue -9%, TDP-43 yeast inh 7% and FUS suppressor inactive.
`COc1cc2c(cc1OC)CN(C1CC(=O)N(c3c(C)cccc3C)C1=O)CC2` (centres undefined) gave Abeta rescue inactive, aSyn rescue 10%, TDP-43 yeast inh 14µM* and FUS suppressor inactive.
Screening COc1ccc([N+](=O)[O-])cc1NC(=O)C(C)Sc1ccc(C)cc1 (centres undefined) returned Abeta rescue inactive, aSyn rescue 9% and TDP-43 yeast inh 13µM*.
Screening CC(=O)Nc1ccc(C(CCCc2ccccc2)C2=CCCCC2)cc1 (centres undefined) returned FUS suppressor inactive.
c1ccc(Cn2c(SCc3nc4ccccc4s3)nnc2-c2ccco2)cc1 was read as Abeta rescue inactive, aSyn rescue 4%, TDP-43 yeast inh 14µM* and FUS suppressor inconclusive.
Cc1ccsc1C1Nc2ccc3ncccc3c2C2=C1C(=O)CC(C)(C)C2 (centres undefined) was read as Abeta rescue inactive, aSyn rescue 2%, TDP-43 yeast inh -23% and FUS suppressor 13µM*.
Screening Cc1ccc(NC(=S)NC(=O)C2CCCC2)cc1C returned Abeta rescue 8.9µM*, aSyn rescue -23%, TDP-43 yeast inh 25% and FUS suppressor inactive.
For CC(=O)c1ccc(OCc2cc(C(=O)N(C)C3CCOC3)no2)cc1 (centres undefined) the results were Abeta rescue inactive, aSyn rescue 1%, TDP-43 yeast inh 10% and FUS suppressor inactive.
Screening Cc1nc(N2CCOCC2)nc(N2CCCCC2C)c1[N+](=O)[O-] (centres undefined) returned Abeta rescue inactive, aSyn rescue -11%, TDP-43 yeast inh 20µM* and FUS suppressor inactive.
`COc1ccc(OC)c(CN2C(=O)CN(S(C)(=O)=O)CC2(C)c2nnnn2C2CCCC2)c1` (centres undefined) gave FUS suppressor inactive.
For c1ccc2c(c1)OCC(CNc1ncnc3sccc13)O2 (centres undefined) the results were Abeta rescue inactive, aSyn rescue 12%, TDP-43 yeast inh 20µM* and FUS suppressor inactive.
`Cc1onc(C(=O)Nc2ccccc2C(F)(F)F)c1[N+](=O)[O-]` gave Abeta rescue inactive, aSyn rescue -4%, TDP-43 yeast inh 12% and FUS suppressor inactive.
For CC(Oc1ccccc1)C(=O)Nc1nnc(S(=O)(=O)N2CCCCCC2)s1 (centres undefined) the results were Abeta rescue inactive, aSyn rescue -21%, TDP-43 yeast inh 20µM* and FUS suppressor inactive.
Cc1ccc2c(c1)CCC2=O was read as aSyn rescue 13%.
For C[C@H](CO)N1C[C@H](C)[C@H](CN(C)S(=O)(=O)c2ccccc2)Oc2ccc(NC(=O)NC3CCCCC3)cc2CC1=O the results were Abeta rescue inactive, aSyn rescue -6%, TDP-43 yeast inh -9% and FUS suppressor 22µM*.
O=C(NC(=S)NCc1ccccc1)c1ccccc1F was read as Abeta rescue inactive, TDP-43 yeast inh inconclusive and FUS suppressor inactive.
`CC1(c2ccc(F)cc2)OC(=O)c2c1ccc1ccccc21` (centres undefined) gave Abeta rescue inactive, aSyn rescue -12%, TDP-43 yeast inh 13µM* and FUS suppressor inactive.
Screening O=C(Nc1ccccc1O)c1cc(S(=O)(=O)N2CCCC2)ccc1Cl returned Abeta rescue inactive, TDP-43 yeast inh 22% and FUS suppressor inactive.
For N#Cc1ccc(C(=O)NC2CCCCCCC2)cc1 the results were Abeta rescue inactive, aSyn rescue -5%, TDP-43 yeast inh -16% and FUS suppressor inactive.
For N#CC(=C1C=C(Br)C(=NO)C=C1Cl)c1ccc(Cl)cc1 the results were Abeta rescue inactive, aSyn rescue -2%, TDP-43 yeast inh inconclusive and FUS suppressor inactive.
`CC(C)Oc1ccc(F)cc1-c1cc(C(=O)NC2CCCCC2)[nH]n1` gave Abeta rescue inactive, aSyn rescue -7%, TDP-43 yeast inh 16µM* and FUS suppressor inactive.
`N/C(=N\OC(=O)C12CC3CC(CC(C3)C1)C2)c1ccncc1` gave Abeta rescue inactive, aSyn rescue -18%, TDP-43 yeast inh 13µM* and FUS suppressor inactive.
For CCOc1ccc(NC(=O)c2cc(S(=O)(=O)NC3CCCCCC3)ccc2F)cc1 the results were Abeta rescue inactive, TDP-43 yeast inh 13µM* and FUS suppressor inactive.
For O=C(COc1ccccc1)Nc1nnc(-c2ccc(F)cc2)o1 the results were Abeta rescue inconclusive, aSyn rescue 18µM*, TDP-43 yeast inh inconclusive and FUS suppressor inactive.
Screening Cc1cc(C)c(S(=O)(=O)N2CCN(C(=O)C3CCCO3)CC2)c(C)c1 (centres undefined) returned Abeta rescue inactive, aSyn rescue -15%, TDP-43 yeast inh 2% and FUS suppressor inactive.
O=C1NCCc2onc(-c3ccc(Br)cc3)c21 was read as Abeta rescue inactive, aSyn rescue -18%, TDP-43 yeast inh 35µM* and FUS suppressor inactive.
`CC(=O)N1CCCc2cc(S(=O)(=O)N3CCC(C(=O)Nc4cccc(Cl)c4C)CC3)ccc21` gave Abeta rescue inactive, TDP-43 yeast inh 6% and FUS suppressor inactive.
`CCOC(=O)CSc1nnc(CNc2ccc(Cl)cc2)n1Cc1ccccc1` gave Abeta rescue inactive, aSyn rescue inconclusive, TDP-43 yeast inh 14µM* and FUS suppressor inactive.
For COc1cccc(CN2CCC(N(CCc3ccccc3)Cc3ccccc3)CC2)c1OC the results were Abeta rescue inactive, aSyn rescue -2%, TDP-43 yeast inh -36% and FUS suppressor inactive.
COc1ccc([N+](=O)[O-])cc1NC(=O)C(C)OC(=O)CC1CCCC1 (centres undefined) was read as Abeta rescue inactive, aSyn rescue -10%[1.84 µM], TDP-43 yeast inh 20µM* and FUS suppressor inconclusive.
